Screens (PubChem)
Marburg entry inh – Marburg virus entry inhibition; Marburg virus pseudotyped entry inhibition, cell reporter; Potency, µM (series often up to 37.8 µM), for inactives: at the highest dose activity change, negative = inhibition, actives largely listed as inhibitors; 1.8% of 300,000 active; calls by dose curve; tested in HEK293 cells; further: potency means the concentration at half of the fitted maximal effect
HCMV inh – inhibitors of human cytomegalovirus; AID 1259415; 4.5% of 410,000 active; HFF cells, HCMV-luciferase reporter, 72 h; active compounds read low; activity change, negative = inhibition, % at 57.5 µM; in the data active means activity change below about -60%; inconclusive means no clear call, values can overlap the other calls; inactive means above about -39%
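Screen run at 2 compound doses on HFFs infected with reporter HCMV, MOI 1 PFU/cell. Luciferase activity from cell lysates at 72 h post infection gave inhibition relative to buffer-only and Salinomycin wells.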
VACV mCherry inh – vaccinia inhibition (mCherry reporter); Potency, µM (series often up to 36.5 µM), inactives show top-dose activity change, negative = inhibition, most hits filed as inhibitors; 0.63% of 310,000 active; AID 720579; Vaccinia virus mCherry reporter infection, fluorescence; calls by dose curve; tested in A549 cells; further: potency means the concentration at half of the fitted maximal effect; nearly all actives have a fitted effect of over 35% in size
HCV inh – blocks hepatitis C virus. Huh7.5.1 HCVcc-Cre infection, luciferase reporter, 44 h. Potency, µM (highest dose often 41.8 µM), for the others: top-dose activity change, negative = inhibition, actives largely listed as inhibitors. 3.4% of 340,000 active. AID 651820; active means well fitted inhibition curve with a large enough effect; inconclusive means small, poorly fitted or top-dose-only effect, or another doubt; inactive means no such curve, though single readings can be large or run the other way; further: potency means the concentration at half of the fitted maximal effect
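HCVcc-Cre virus at an moi near 0.5 was added right after compound to cells cultured 4 h from seeding (1,000 cells/well). Luciferase activity was determined 44 h later, 15 min after substrate addition at RT.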
Lassa entry inh – Lassa virus entry inhibition; Lassa virus pseudotype entry inhibition, cell reporter; Potency, µM (highest dose often 37.9 µM), for inactives: at the top dose activity change, negative = inhibition, actives largely listed as inhibitors; 1.2% of 300,000 active; AID 540256; calls by dose curve; tested in HEK293 cells; further: potency means the concentration at half of the fitted maximal effect; nearly all actives have a fitted effect of over 50% in size
VACV Venus inh – vaccinia inhibition (Venus reporter); 0.46% of 330,000 active; Potency, µM (titrated, usually from 36.5 µM), without a hit: at the top dose activity change, negative = inhibition, actives largely listed as inhibitors; Vaccinia virus Venus reporter expression, fluorescence; calls by dose curve; tested in A549 cells; further: potency means the concentration at half of the fitted maximal effect; nearly all actives have a fitted effect of over 30% in size
Numbers without * were called inactive; i = inactive; ? = inconclusive; / = no result given; [ ] = remark or other dose. A selection: hits, their analogues and other compounds. The true share with any hit is near 7.8%. On the % scale 0 is the no-effect control and ±100 the full control effect.

SMILES | Marburg entry inh | HCMV inh | VACV mCherry inh | HCV inh | Lassa entry inh | VACV Venus inh
CCS(=O)(=O)c1nc2ccccc2n1Cc1ccccc1Cl | / | -67* | i | ? | / | -6%
COc1ccc(NC(=O)C2CCN(S(=O)(=O)c3c(C)noc3/C=C/c3ccco3)CC2)cc1 | 9%[46.1 µM] | -67* | 1% | / | 1%[46.1 µM] | 2%
COc1ccc(N(C(=O)c2snc(C(N)=O)c2N)C(C(=O)NC2CCCC2)c2ccc3ncccc3c2)cc1 (stereo not drawn) | ? | -89* | -5% | ? | ? | -11%
COc1cc(C(O)c2nc3ccccc3s2)cc(OC)c1OC (stereo not drawn) | / | -36 | ? | 7.1µM* | / | -29%
C/C(N)=C(/C#N)C(=O)CSc1nnc(SCc2ccc(Cl)cc2)s1 | ? | -64* | ? | ? | ? | ?
Nc1nc(=O)n(C2OC(CO)C(O)C2O)cc1F (stereo not drawn) | / | -99* | 2µM* | / | / | -14%
Cc1ccccc1CNc1ncnc2cc(Cl)ccc12 | 4% | ? | -10% | -60% | -6% | -10%
COc1cccc([C@H]2Oc3ccc(OC)cc3/C(=N\O[C@H](C)c3cn([C@H](CO)Cc4ccccc4)nn3)[C@@H]2O)c1 | 5%[14.2 µM] | / | / | / | / | /
c1ccc(-c2csc3ncnc(NCc4ccccn4)c23)cc1 | / | -89* | / | 10µM* | / | /
CCOc1cc(CNCc2cccs2)cc(Br)c1OCC | ? | -27 | / | ? | ? | ?
O=C(N/N=C/C(Br)=C/c1ccccc1)c1cnccn1 | ? | -61* | -21% | -8% | ? | -25%
CCCCS(=O)(=O)c1oc(-c2ccc(F)cc2)nc1S(=O)(=O)c1ccc(C)cc1 | 10µM* | -100* | -3%[7.34 µM] | / | ? | -10%[7.34 µM]
CCN1CCSc2ccc(C(=O)NC(C)c3ccccc3)cc21 (stereo not drawn) | -27%[46.1 µM] | -12 | i | / | ? | -2%
CCc1ccc2[nH]c(=O)c(C(c3nnnn3CC3CCCO3)N3CCCc4ccccc43)cc2c1 (stereo not drawn) | 9.2µM* | -31 | / | -6% | -25% | /
Cc1cc(N(CCCl)CCCl)ccc1/C=N/N=C(\N)c1cnccn1 | 2.2µM* | -16 | i | ? | ? | -7%
Cn1c(=O)n(C)c2cc([N+](=O)[O-])c(N3CCN(S(=O)(=O)c4ccc5ccccc5c4)CC3)cc21 | ? | -35 | -22% | ? | -29% | -14%
COc1ccc(O)c(/C=N/NC(=S)Nc2cccnc2)c1 | / | 0 | 11µM* | ? | / | ?
COc1cccc(C2c3c(oc4ccc(C)cc4c3=O)C(=O)N2CCCN2CCOCC2)c1OC (stereo not drawn) | / | 21 | i | / | 11%[46.1 µM] | -6%
CC(=O)NC(c1ccccc1)c1nc(-c2cnc3ccccc3c2)cs1 (stereo not drawn) | / | 43 | -2% | / | / | -22%
Cc1sc2ncnc(N3CCC(C(=O)Nc4nc(-c5cccs5)cs4)CC3)c2c1C | 2.2µM* | 16 | -10% | ? | 4% | -7%
O=C(Nc1ccccc1Br)C(Cc1ccccc1)NS(=O)(=O)c1cccc2nsnc12 (stereo not drawn) | ? | -27 | -14% | / | ? | -8%
C=CCNC(=S)NNC(=O)c1cccnc1 | 19%[14.2 µM] | 5 | i | 7% | 5% | -3%
CNC(=O)C1CCN(S(=O)(=O)c2c(C)noc2/C=C/N(C)C)CC1 | / | 29 | -4%[7.34 µM] | 11% | / | 5%[7.34 µM]
COC(=O)c1ccc(C(=O)N2CCc3c(C(=O)NC(C)c4ccco4)c(OC)cc(=O)n3CC2)cc1 (stereo not drawn) | / | / | -12% | / | / | 0%
O=C(NCCc1csc2nc(-c3ccccc3F)nn12)c1ccco1 | / | 8 | -12% | / | 9%[46.1 µM] | 3%
SMILES | Marburg entry inh | HCMV inh | VACV mCherry inh | HCV inh | Lassa entry inh | VACV Venus inh
COc1ccc(C(=O)c2no[n+]([O-])c2C(=O)c2ccc(OC)cc2)cc1 | -14% | -105* | -6% | ? | ? | 0%
COc1ccc(C2=NCC(C)n3nc4cc(C(F)(F)F)ccc4c32)cc1 (stereo not drawn) | / | 87 | / | / | / | /
CCN1CCN(CC(=O)N2N=C(c3cccs3)CC2c2ccc(OC)c(OC)c2)C(=O)C1=O (stereo not drawn) | 7%[46.1 µM] | -20 | i | -27% | 3% | -1%
CCN1CCN(C(=O)c2ccc3c(c2)c(C)c(C)n3Cc2ccccc2)CC1 | 1% | -17 | -2% | -2% | -11% | -23%
Clc1ccc2[nH]c3c(NCC4CCCO4)ncnc3c2c1 (stereo not drawn) | 0% | -65* | / | / | / | /
COc1ccc(C)cc1NS(=O)(=O)c1cc(Br)cc2c1N(C(C)=O)C(C)C2 (stereo not drawn) | -6%[46.1 µM] | ? | -15% | / | -1%[46.1 µM] | -4%
Cc1ccc(C)c(S(=O)(=O)N2CCCCC2CCNC(=O)C(=O)NCc2ccccc2)c1 (stereo not drawn) | ? | 4 | ? | 22µM* | -30%[46.1 µM] | ?
COc1ccc(CCNC(=O)CN2C(=O)COc3ccccc32)cc1OC | / | -16 | -4% | / | ? | -2%
Cc1ccc(-n2ncc3c(NCCc4ccccc4)ncnc32)cc1Cl | / | 40 | 0% | / | -3%[46.1 µM] | 3%
Cc1cc(C)cc(NC(=O)COc2ccc(C(=S)N3CCOCC3)cc2)c1 | ? | -62* | -8% | ? | 0% | -8%
COc1ccc(Cn2nnnc2C(c2ccccc2Cl)N2CCC(C(N)=O)CC2)cc1 (stereo not drawn) | -3% | 25 | / | 6% | ? | /
Cc1cc(OCC(=O)Nc2ccncc2)ccc1Br | 0% | -90* | / | -12% | 1% | ?
O=C1[C@@H]2CSCCS(=O)(=O)N2C(=O)N1C1CCCCC1 | / | -19 | / | / | 4%[46.1 µM] | /
COc1cccc(CC2(CO)CCCN(Cc3ccc(C)s3)C2)c1 (stereo not drawn) | ? | -20 | -24% | 0% | 0% | -10%
COc1ccc2sc(-c3ccc(N(C)C)cc3)c(C#CC(C)(C)O)c2c1 | / | 20 | -21% | 3.2µM* | / | ?
Nc1nc2ccccc2n1Cc1ccc(Cl)c(Cl)c1 | 10µM* | 18 | ? | -21% | 2%[46.1 µM] | -30%
O=C1NC(=O)N(c2ccccc2)C(=O)/C1=C\C=C\c1ccccc1 | 1%[46.1 µM] | 41 | i[7.34 µM] | ? | -2% | -8%[7.34 µM]
